# Test results from PubChem BioAssay AID2110 (National Center for Advancing Translational Sciences (NCATS), 2009).
# Results filed as inconclusive are left out. The source made the active and inactive calls. Calls come from the whole dose curve; as a rule, active = well fitted curve in either direction with a large enough effect; inconclusive = small, poorly fitted or top-dose-only effect; inactive = no such curve, though single readings can be large or run the other way.
# Molecular target: Lysosomal alpha-glucosidase (Homo sapiens) (UniProt P10253)
# Test: Confirmation of Inhibitors and Activators of Purified Human alpha-Glucosidase Using an Alternate Red Fluorescent Susbtrate
# Conditions: purified enzyme, red fluorogenic substrate; series mostly up to 63.4 µM
# Method in brief: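 Recombinant human alpha-glucosidase (4 nM) with resorufin-[…] (400 uM) in 50 mM citrate buffer pH 5.0, 0.005% Tween-20, 20 min at room temperature, stopped at pH 10. AC50 from Hill fits.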
row,SMILES,Potency
1,O=C1Cc2cc(S(=O)(=O)N3CCN(c4ccc(CO)cc4)CC3)ccc2N1,13 µM [inhibitor] (active)
2,Cc1nc(N=Nc2cc(S(=O)(=O)O)c3cc([N+](=O)[O-])cc(S(=O)(=O)O)c3c2)c(COP(=O)(O)O)c(C=O)c1O,inactive
3,CCCN1CNc2c(c(=O)[nH]c(=S)n2CCc2ccc(Cl)cc2Cl)C1,1.26 µM (active)
4,CCCN1CNc2c(c(=O)[nH]c(=S)n2CCc2cccc(Cl)c2)C1,11.2 µM (active)
5,CCCN1CNc2c(c(=O)[nH]c(=S)n2CCc2ccccc2Cl)C1,2.51 µM (active)
6,CCCN1CNc2c(c(=O)[nH]c(=S)n2CCc2cc(OC)ccc2OC)C1,6.31 µM (active)
7,CCCN1CNc2c(c(=O)[nH]c(=S)n2CCC)C1,inactive
8,O=S(=O)(c1ccc(Cl)cc1)N1CCN(c2nc(Nc3cc(Cl)ccc3O)nc3ccccc23)CC1,inactive
9,CCCN1CNc2c(c(=O)[nH]c(=S)n2CCc2cc(C)cc(C)c2)C1,3.16 µM (active)
10,COc1ccc(C#Cc2c[nH]c(=O)c3cncnc23)cc1OC,inactive
11,CC(=O)c1ccc(N2CCN(S(=O)(=O)c3ccc4[nH]c(=O)[nH]c4c3)CC2)cc1,inactive
